HPGD inh: HPGD (human) dehydrogenase inhibition. Potency, µM, hits mostly inhibitors. 4.3% of 150,000 active. P15428. purified HPGD, NADH fluorescence kinetic, PGE2 substrate
Target sequence (P15428 whole entry, looked up): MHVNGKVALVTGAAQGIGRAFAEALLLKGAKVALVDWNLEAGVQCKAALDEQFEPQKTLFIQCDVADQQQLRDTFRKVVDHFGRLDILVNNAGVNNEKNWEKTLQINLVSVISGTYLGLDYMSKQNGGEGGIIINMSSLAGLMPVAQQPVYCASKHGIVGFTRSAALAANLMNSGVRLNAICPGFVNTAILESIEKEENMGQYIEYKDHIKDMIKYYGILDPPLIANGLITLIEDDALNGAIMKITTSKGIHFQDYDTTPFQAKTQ
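NADH formation kinetics: reaction with 30 uM PGE2 and 1 mM NAD+ (final), 20 nM enzyme, Tris-HCl pH 8 with Tween 20, after 15 min compound preincubation at room temperature. Fluorescence change, last versus first of five reads.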
ALDH1A1 inh: inhibitors of human aldehyde dehydrogenase 1A1 | AID 1030 | Purified ALDH1A1, NADH fluorescence, propionaldehyde substrate | P00352 | 7.3% of 220,000 active | Potency, µM (series often up to 75.3 µM), hits mostly inhibitors
HTT aggregate: reduces HttQ103-GFP aggregates in PC12 cells. PC12 HttQ103-GFP aggregates, Acumen cytometry, 40 h. Potency, µM (series often up to 46.1 µM), hits mostly inhibitors. 1.1% of 220,000 active. AID 1688; active means well fitted curve in the direction sought with a large enough effect; inconclusive means small, poorly fitted or top-dose-only effect, or another doubt; inactive means no such curve, though single readings can be large; an effect the other way counts as inactive or inconclusive; further: nearly all actives have a fitted effect of over 60% in size
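PC12/HTTQ103-GFP, ecdysone-inducible; teb 100 nM; cpd qHTS titration; GFP aggregates read on laser cytometer, Ex 488/Em 500-530 nm.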
HTT cytoprotect: protects HTT-Q103 PC12 cells, measured by ATP; PC12 HTT-Q103 induced, cytoprotection, ATP luminescence, 40 h; Potency, µM (highest dose often 56.4 µM), most hits filed as activators; 0.14% of 230,000 active; active means well fitted curve in the direction sought with a large enough effect; inconclusive means small, poorly fitted or top-dose-only effect, or another doubt; inactive means no such curve, though single readings can be large; an effect the other way counts as inactive or inconclusive; further: nearly all actives have a fitted effect of over 45% in size
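ATP quantification (ATPlite) reports survival of PC12 cells in which tebufenozide, 100 nM final, switches on Htt exon 1 with 103 glutamines linked to GFP; compounds are titrated.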
Lamin A splicing: LMNA splicing modulation. HeLa LMNA splicing GFP/RFP minigene ratio, 48 h. Potency, µM (series often up to 46.1 µM), actives largely listed as inhibitors. 0.01% of 200,000 active; active means well fitted inhibition curve with a large enough effect in the signal ratio, with a control signal flat, not every such curve was filed as active; inconclusive means small, poorly fitted or top-dose-only effect, or effect the other way, or a change in a side signal; the % refers to the signal ratio
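S3 HeLa stable clones carrying a lamin A-EGFP splicing minigene plus DsRed2 were seeded at 600 cells/well in Opti-MEM with 2% FBS, pin-dosed and incubated 48 h at 37°C. Acumen cytometry (488 nm) gave the GFP/RFP total-intensity ratio.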
A number is an active result; . = inactive; ? = inconclusive; / = not tested or not shown; [ ] = another dose, or the depositor's remark. Shown are actives, neighbours in structure and some others; about 8.8% of the full set was active somewhere. Unless noted, the call rests on the fitted dose curve; in most records, active means well fitted inhibition curve with a large enough effect (not every such curve was filed as active); inconclusive means small, poorly fitted or top-dose-only effect, or another doubt; inactive means no such curve, though single readings can be large or run the other way.

SMILES	HPGD inh	ALDH1A1 inh	HTT aggregate	HTT cytoprotect	Lamin A splicing
CCOC(=O)c1c(NC(=O)Cc2cccs2)sc(C(=O)NC2CCCCC2)c1C	.	.	.	.	.
CC(=O)Nc1ccc(NC2=C(Cl)C(=O)c3ccccc3C2=O)cc1	/	?	?	.	?
Nn1c(Cc2cccc3ccccc23)nnc1SCCOc1ccc(Br)cc1	14µM	?	.	.[10 µM]	?
COc1ccc(OC)c(-n2c(SC)nnc2-c2c[nH]c3ccccc23)c1	17.8µM	?	.	.	.
COc1cccc(-c2csc(N3CCN(Cc4ccccc4)CC3)n2)c1	25µM	10µM	.	.[10 µM]	?
Nn1c(-c2cccc(Br)c2)n[nH]c1=S	.	22µM	.	.	.
CCN(C(=O)CSc1nc2ccccc2n1Cc1cc(C)ccc1C)c1ccccc1	/	/	/	/	.
COc1ccccc1N1CCN(C/C(O)=C(\C#N)c2nc(-c3ccccc3)cs2)CC1	.	11µM	.	.[0.074 µM]	.
COc1cc(OC)cc(C(=O)Nc2nnc3n2CCS3)c1	/	/	/	/	.
c1csc(-c2nn3c(C4COc5ccccc5O4)nnc3s2)c1 (stereo unspecified)	8.91µM	8.91µM	.	.[0.074 µM]	.
COc1ccc(OC2C=CC(C#Cc3ccc(C(C)(C)C)cc3)OC2CO)cc1 (stereo unspecified)	/	.[13.5 µM]	/	.[10 µM]	/
Cc1ccc(SCc2ccc(C(=O)N3CCCC3)cc2)cc1	/	?	11µM	.	/
C/C=C(\C)C(=O)OC1[C@@H]2C=C3C4CC(=O)OC(c5ccoc5)[C@]4(C)CCC3[C@@](C)(C2=O)C(C(O)C(=O)OC)C1(C)C (stereo partly specified)	.	.	/	.	/
COC(=O)c1sc(N2C(=O)C(=O)/C(=C(/O)c3ccccc3)C2c2ccco2)nc1C (stereo unspecified)	25.1µM	.	.	/	.
CCC(C)C(NCc1cccc(C)c1)C(=O)O (stereo unspecified)	/	/	/	.[0.074 µM]	/
Cc1cc2c(c(=O)o1)C1(C(=O)N(C)c3ccccc31)C(C#N)=C(N)O2 (stereo unspecified)	.	.	.	.[10 µM]	.
COC(=O)c1c(C)[nH]c(O)c1C=Nc1ccc(C(C)C)cc1	25µM	?	.	.	.
NC(=O)c1c(NC(NC(=O)c2ccco2)C(=O)c2ccc(Cl)cc2)sc2c1CCCC2 (stereo unspecified)	.	17.8µM	.	.	.
CCOC(=O)c1cnc(-n2nc(C)cc2C)nc1NNc1nc(-c2ccccc2)cc(-c2ccccc2)n1	.	.	10µM	.[10 µM]	?
C[C@@H](C(=O)Nc1ccc2ccccc2c1)[C@H]1C[C@]1(C)[C@H](NC(=O)OCc1ccccc1)c1ccccc1	.	13µM	.	.	?
CCCCC(CC)COP(=O)(OCC(CC)CCCC)OCC(CC)CCCC (stereo unspecified)	.	.	/	.	/
Cc1cc(NC(=O)Cn2nc([N+](=O)[O-])c(Br)c2C)no1	/	.	.[9.22 µM]	.[10 µM]	.
Cc1cc(C(=O)NCC23CC4CC(CC(C4)C2)C3)c(C)o1	/	?	.[9.22 µM]	.[10 µM]	.
Brc1cccc(-c2nnc3n2CCCCC3)c1	6.31µM	.	.	.[0.074 µM]	.
CCCNC(=O)c1ccc2c(c1)ncn2-c1ccccc1OC	18µM	.	.	.[1.9 µM]	.
SMILES	HPGD inh	ALDH1A1 inh	HTT aggregate	HTT cytoprotect	Lamin A splicing
CC(O)C(N)C(=O)O (stereo unspecified)	/	/	.	?	?
Cc1ccc(OCC(=O)N2CCc3ccccc3C2)c([N+](=O)[O-])n1	/	.	.	.	.
CC(C)(CC(=O)N1CCN(c2ccc(Cl)cc2)CC1)CC1=NS(=O)(=O)c2ccccc2N1	.	.	11.2µM	.	.
CC(=O)c1ccc(-n2cc(-c3ccc(C(C)(C)C)cc3)[n+]3c2SCCC3)cc1	/	.	10µM	.	.
CCOC(=O)N1CCC(NC(=O)C2CCN(C(=O)N3CC(C)Oc4ccccc43)CC2)CC1 (stereo unspecified)	.	?	.	.	.
O=C(COc1ccccc1)N1CCN(c2ncccn2)CC1	/	.	.	.	/
O=C(CSc1nccn1-c1cccc(Cl)c1)NO	/	.	.	.	/
O=S(=O)(NCc1cccs1)c1cccc(S(=O)(=O)N2CCCCC2)c1	.	8.9µM	.	.[10 µM]	?
C/C(=C\C(=O)c1cccnc1)Nc1ccc(O)cc1	16µM	?	.	.	.
CC1=C(/C=C/C(C)=C/C=C/C(C)=C\C=O)C(C)(C)CCC1	.	?	/	.	/
COc1ccc(C(C)=O)cc1COC(=O)CCCN1C(=O)c2ccccc2C1=O	/	3.55µM	.	.[10 µM]	.
Cc1ccc(S(=O)(=O)NNC(=S)Nc2ccc(Cl)cc2)cc1	/	/	.[9.22 µM]	.[10 µM]	/
Cc1ccc(N2CCN(/N=C/c3ccccc3[N+](=O)[O-])CC2)cc1	/	16µM	.	.	/
O=C(CSc1ccc2c(c1)OCCO2)NCCc1ccc(Cl)cc1Cl	/	.	.	.[10 µM]	?
C=C(C(=O)O)[C@@H]1CC[C@@]2(C)CCC[C@](C)(O)[C@@H]2C1	.	.	/	.	/
CCOc1ccc(OCC)c(NS(=O)(=O)c2ccc3c(c2)n(C)c(=O)c(=O)n3C)c1	.	.	.	.[1.9 µM]	?
C=CCOc1c(Cl)cc(CNc2nccs2)cc1OC	/	12.6µM	.	.	.
O=C(O)c1cccc(N2C(=O)c3ccc(C(=O)c4cccc([N+](=O)[O-])c4)cc3C2=O)c1	/	/	.[9.22 µM]	.[10 µM]	/
CCC(CC)C(=O)c1c[nH]c(C(=O)NCCCN2CCOCC2)c1	.	.	.	.	.
OCCC1CN(Cc2nc3c(s2)CCCC3)CCN1Cc1ccccc1 (stereo unspecified)	/	/	.[9.22 µM]	.[10 µM]	/
O=C(N/N=C/c1cn(-c2ccccc2)nc1-c1cccnc1)c1cccnc1	/	.	.	.	?
O=C(CCCOc1ccc(Cl)cc1)N1CCCCCC1	2.2µM	7.9µM	?	.	.
CN(C)CCNC(=O)c1cc2sc3ccccc3c2s1	/	?	?	.	?
COc1ccc(C(=O)Nc2nnc(S(=O)(=O)N3CCOCC3)s2)cc1	/	/	/	/	.
O=C1c2ccccc2C(Nc2ccc(Cl)cn2)N1Cc1ccccc1 (stereo unspecified)	.	12.6µM	?	.	.
SMILES	HPGD inh	ALDH1A1 inh	HTT aggregate	HTT cytoprotect	Lamin A splicing
CCc1ccc(-n2nc(C)c3c(C)cc(=O)n(CC(=O)Nc4ccc(OC)c(OC)c4)c32)cc1	/	/	/	/	.
O=C(C[n+]1ccc(C(=O)NCc2ccccc2)cc1)c1ccc(OC(F)F)cc1	/	?	.	.	/
COC(=O)c1cccnc1-n1c(=O)c2cccnc2n(Cc2cccc(C(F)(F)F)c2)c1=O	/	.	.	.	?
COC(=O)c1ccc(Nc2ncnc3c2nc2n3CCCC2)cc1	/	/	/	/	.
O=[N+]([O-])c1ccc(NC2CCCC2)cc1	.	.	.	.[0.074 µM]	?
CCN(CC)c1ccc(/C=C/C(=O)c2cccnc2)cc1	/	.	.	.	.[9.22 µM]
N#CC1=C(N)n2c(s/c(=C\c3ccco3)c2=O)=C(C#N)C1c1ccco1 (stereo unspecified)	.	22µM	.	.[10 µM]	.
CC1(C)OC[C@@H]2O[C@H](n3cnc4c(N)nc(Cl)nc43)[C@@H](OS(C)(=O)=O)[C@@H]2O1	.	.[13.5 µM]	/	.[10 µM]	/
COc1ccc(CNC(=O)C2COc3ccccc3O2)cc1 (stereo unspecified)	14µM	.	.	.[10 µM]	.
O=C(NN=C1C2CC3CC1CC(Cl)(C3)C2)c1cccs1	/	3.2µM	.	.	/
CCCCN1C(=O)C(NC(C)=O)c2ccccc21 (stereo unspecified)	.	0.11µM	.	.[10 µM]	.
